From PubChem
Compounds with a hit are over-represented: about 19% of the library has one in this group of screens.
KB-V1 MDR tox: qHTS assay for MDR1-selective chemotherapeutics: Primary screen using the drug-selected MDR subline cells KB-V1; KB-V1 MDR cells viability, CellTiter-Glo, 72 h; Potency, µM (series often up to 46.1 µM), most hits filed as cytotoxic; 400,000 compounds, 3.4% hits; AID 1347076, 2019; also: nearly all actives have a fitted effect of over 60% in size
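KB-V1, DMEM (no phenol red) + 10% FBS; cpd pin-transferred, titration series; 72 h, 37 degrees C; CellTiter-Glo, luminescence. Data normalized, curve-fit.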
DT40 TDP1 CPT: qHTS for Inhibitors of human tyrosyl-DNA phosphodiesterase 1 (TDP1): qHTS in cells in presence of CPT; 420,000 compounds, 12% hits; chicken DT40 Tdp1-/-;hTDP1 cells + 20 nM CPT, ATP luminescence, 48 h; Potency, µM (doses to about 46.2 µM), usual class: inhibitors; also: nearly all actives have a fitted effect of over 55% in size
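Chicken DT40 Tdp1-/- cells stably complemented with human TDP1 were seeded at 400 cells/well in medium containing 20 nM camptothecin, exposed to pin-transferred compounds, and grown at 37 °C for at least 48 hr. Viability was read as ATP luminescence.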
HT1080NT lethal: qHTS for induction of synthetic lethality in tumor cells producing 2HG: qHTS for the HT-1080-NT fibrosarcoma cell line; HT-1080-NT fibrosarcoma viability, CellTiter-Glo ATP luminescence, 48 h; Potency, µM (titrated, usually from 46.1 µM), most hits filed as cytotoxic; 360,000 compounds, 1.6% hits; AID 686970, 2013;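 also: NT is the 2HG producing partner of a matched IDH1 knockdown line; nearly all actives have a fitted effect of over 55% in size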
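Luminescent CellTiter-Glo readout after 48 hours of compound exposure at 37 degrees C defined viability of HT-1080-NT cells. Activity was normalized to DMSO wells and cell-free media wells; concentration-response curves were fitted and assigned curve classes.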
KB-3-1 tox: qHTS assay for MDR1-selective chemotherapeutics: Primary screen using the parental adenocarcinoma cell KB-3-1; Potency, µM (titrated, usually from 46.1 µM), most hits filed as cytotoxic; AID 1347075, 2019; KB-3-1 viability, CellTiter-Glo ATP luminescence, 72 h; 400,000 compounds, 1.4% hits; also: nearly all actives have a fitted effect of over 60% in size
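72 h, 37 °C compound treatment of KB-3-1 parental cells; CellTiter-Glo added, 10 min, luminescence read. Data corrected against DMSO-only plates and normalized before curve fitting.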
HT1080 IDH1KD tx: qHTS for induction of synthetic lethality in tumor cells producing 2HG: qHTS for the HT-1080-IDH1KD cell line; HT-1080 IDH1 knockdown viability, ATP luminescence, 48 h; Potency, µM (titrated, usually from 46.1 µM), hits mostly cytotoxic; 360,000 compounds, 2% hits; AID 686971, 2013
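After a 2 h attachment period, IDH1KD HT-1080 cells took pin-transferred compound for 48 h at 37 °C; ATP-based luminescence after 10 min room-temperature reagent incubation reported viability.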
TDP1 cell noCPT: qHTS for Inhibitors of human tyrosyl-DNA phosphodiesterase 1 (TDP1): qHTS in cells in absence of CPT | DT40 Tdp1-/- hTDP1 cells, no CPT, ATP luminescence, 48 h | Potency, µM (series often up to 46.2 µM), actives largely listed as inhibitors | 420,000 compounds, 15% hits | AID 686978, 2013; also: nearly all actives have a fitted effect of over 55% in size
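Compound effects on proliferation are scored in DT40 Tdp1-/-;hTDP1 cells in the absence of CPT. ATP levels (CellTiter-Glo luminescence) are recorded after a ≥48 hr, 37 °C incubation.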
Hits are given with their value; n = inactive; u = inconclusive; x = not tested or not shown. Calls follow the shape of the dose curve; as a rule, active = well fitted curve in the direction sought with a large enough effect; inconclusive = small, poorly fitted or top-dose-only effect, or another doubt; inactive = no such curve, though single readings can be large; an effect the other way counts as inactive or inconclusive.

SMILES	KB-V1 MDR tox	DT40 TDP1 CPT	HT1080NT lethal	KB-3-1 tox	HT1080 IDH1KD tx	TDP1 cell noCPT
CC(=O)c1ccc(OCCCC(=O)Nc2cc(S(=O)(=O)N(C)C)ccc2C)cc1	23µM	n	n	u	n	n
Cc1nnc(N2CCCC(C(=O)NCCc3ccc(Cl)cc3)C2)c2nn(-c3ccccc3)c(C)c12 (stereo not given)	n	u	x	n	x	u
Cc1ccn2c(Nc3ccc4c(c3)OCO4)c(-c3ccc(N(C)C)cc3)nc2c1	n	13µM	x	n	x	u
CN1CCc2c(OCC(=O)N3N=C(c4cccs4)CC3c3ccc(F)cc3)cccc2C1=O (stereo not given)	n	11.6µM	23.1µM	u	u	29.1µM
COc1ccc(C2CCCN2C(=S)Nc2ccc(C)cc2Cl)cc1OC (stereo not given)	n	u	n	n	n	16µM
CCCCCn1c(NC(=O)c2ccco2)c(S(=O)(=O)c2ccc(C)cc2)c2nc3ccccc3nc21	18µM	21µM	u	n	u	18µM
FC(F)(F)c1cccc(Oc2nc(-c3ccccc3)nnc2C(F)(F)F)c1	n	n	n	n	n	u
O=S(=O)(O)c1cc(O)c2c(N=Nc3ccc(Nc4ccccc4)c4c(S(=O)(=O)O)cccc34)cc(S(=O)(=O)O)cc2c1	x	19µM	x	x	x	13µM
C=CCCc1ccc(C#N)c(SCc2c(C(=O)OCC)c3cc(OC(C)=O)c(Br)cc3n2C)n1	2.6µM	21µM	u	u	n	29µM
O=C(Nc1nc(-c2ccccn2)cs1)c1ccc2c(c1)OCCO2	u	3.26µM	n	n	u	3.26µM
S=C1NCN(Cc2ccco2)CN1CCc1ccccc1	n	u	n	n	n	u
CCOC(=O)Cn1nnc2c(sc3nc4c(c(-c5ccc(Cl)cc5)c32)CCC4)c1=O	u	u	n	u	n	16.4µM
CCc1ccc(C(=O)CC2(O)C(=O)N(CCc3ccccc3)c3ccc(Cl)cc32)cc1 (stereo not given)	n	18.4µM	x	n	x	16.4µM
CCOc1ccc(NC(=O)CCc2c(C)nc3cc(-c4ccc(Cl)cc4)nn3c2C)cc1	x	14.6µM	x	x	x	16.4µM
CCn1cc(C(=O)NCc2ccco2)c2cc(OC)c(OC)cc2c1=O	n	n	n	n	n	n
O=C(COc1coc(CN2CCN(c3ccc(F)cc3)CC2)cc1=O)NCC1CCCO1 (stereo not given)	n	n	n	n	n	n
COc1ccc(-c2cn3nc(N4CCCC(C(=O)NCc5ccccc5C)C4)sc3n2)cc1 (stereo not given)	n	13µM	x	n	x	10.3µM
O=C(NCCOc1ccccc1)c1ccccc1Cl	u	n	n	n	n	n
COC(=O)c1ccc(NC2=CC(=O)CC(C)(C)C2)cc1	n	23µM	u	u	u	23µM
C[C@@H](C1[C@@H](O)CC2C3C=CC4C[C@@H](O)CC[C@]4(C)[C@H]3CC[C@@]21C)[C@@H]1CCCCN1 (stereo not given in full)	x	1.6µM	x	x	x	1.2µM
Fc1cccc(Cc2noc(CN3CCSCC3)n2)c1	n	n	n	n	n	n
O=C(CN1CCN(C(c2ccccc2)c2ccccc2)CC1)N1CCOCC1	n	n	n	n	n	n
C#CCOCCOCCOCCNc1nc(N2CCN(C(=O)CCCCCCCCCCNC(=O)[C@@H](CCSC)n3cc(CCO)nn3)CC2)nc(N2CCN(C(=O)CCCCCCCCCCNC(=O)[C@H](CO)n3cc(CCCCCN)nn3)CC2)n1	n	u	u	n	u	u
CCOc1ccc(CCNC(=O)C2CCN(c3nn4c(=O)cc(C)nc4s3)CC2)cc1OCC	n	n	n	n	n	n
COc1ccc(/C=C/C(=O)OCCCN(C)C)cc1	n	u	n	n	n	n
SMILES	KB-V1 MDR tox	DT40 TDP1 CPT	HT1080NT lethal	KB-3-1 tox	HT1080 IDH1KD tx	TDP1 cell noCPT
CC(=O)Oc1ccc(/C=C2/SC(=S)N(Cc3ccccc3)C2=O)cc1	n	n	n	n	n	n
CCCCc1n(CC(=O)c2ccc(Cl)cc2)c2ccccc2[n+]1C	n	6.5µM	n	u	u	6.5µM
CCOC(=O)C1CCN(S(=O)(=O)c2ccc3c(c2)CC(=O)N3C)CC1	n	n	n	n	n	n
COc1ccc(CN2COc3ccc4c(C)cc(=O)oc4c3C2)cc1	u	x	x	n	x	x
Cc1ccc(NC(=O)c2c(C(F)(F)F)nn(C)c2SCc2ccc(Cl)cc2)cc1C	8.2µM	25.9µM	u	u	u	23.1µM
O=C(O)c1ccc2ccc3ccccc3c2c1	n	n	n	n	n	n
Cc1oc2ccc(O)c(CN3CCN(Cc4ccccc4)CC3)c2c1C(=O)Nc1cccc(Cl)c1C	x	16µM	x	x	x	n
O=C(NCc1ccc(F)cc1)C(c1ccc(Cl)cc1)N(C(=O)c1csnn1)C1CC1 (stereo not given)	u	u	n	n	n	u
C[C@H]1CN(C2CCCCC2)C(=O)[C@@H]1CC(=O)NCc1ccccc1	u	u	n	n	n	u
CC(C)CN(Cc1cc(=O)oc2cc(-c3ccccc3)c(O)cc12)CC(C)C	n	u	26µM	u	u	u
O=P(Cc1cc(Br)cc(Br)c1OCCO)(c1ccccc1)c1ccccc1	u	u	n	n	n	u
CCCCN(C)c1c(C)nc2ccc(C(=O)NCCOc3ccc(OC)cc3)cn12	n	13µM	n	n	n	18µM
COc1ccc(-c2c(C)c3ccc(O)c(CN4CCCC4)c3oc2=O)cc1	x	u	x	x	x	14.6µM
COc1ccccc1CC(=O)Nc1ccc(-c2nnc(-c3ccco3)o2)cc1	u	u	n	n	n	16µM
Cc1cccc(N2C(=O)CN(Cc3sccc3C)C2=S)c1	23µM	n	n	u	n	n
CCCCN1CC[C@H]2C=CC[C@@H](C(=O)NCc3cccnc3)[C@H]2C1=O	n	n	x	n	x	n
Cc1ccc(CNC(=O)Cn2c(=O)n(Cc3ccccc3)c(=O)c3sc4ccccc4c32)cc1	u	u	x	n	x	u
CN(C)C(CNC(=O)CNC(=O)c1ccc(Br)cc1)c1ccccc1 (stereo not given)	n	n	n	n	n	n
